# Laboratory results: the supplement of paper PMC8728848
# The entries come from a sample that favours the strongest signals as a whole.
# B1: Epa12 (Candida glabrata) (protein)
# chain: MGSSHHHHHHSSGLVPRGSHMLEPDNSLQIFDSFLSNPSKYPLGCSPKITNPKKGLSMELYSYPYRKKGSHPCWDPAYLDPNFPRVGYKKNKLIARVDGVSGDINFNFHPKRQCTPIADYLPPNFNYNEPITTTNFTMLLYGYFKPKVTGLHTFDISADDLLFMNFGAGNAFDCCRRDSTADTFGNYVAWAIWGRRIVRNKLTVRLDKGIYYPLRLFFNNRDYYGQMRLTFKTEHGSERITDFSDYFFSVDDTSEGCPGLITYESECADVKSSTVLETDYITIQAEKE
# What was measured:
# Experiment in all cases: glycan array binding signal (z-score within array); higher = stronger binding
# Conditions in all cases: glycan notation: IUPAC condensed, linker removed
# [1] = molecular target: Fuc(a1-2)Gal(b1-4)Fuc(a1-3)]GlcNAc(b1-2)Man(a1-3)[Fuc(a1-2)Gal(b1-4)[Fuc(a1-3)]GlcNAc(b1-2)Man(a1-6)]Man(b1-4)GlcNAc(b1-4)GlcNAc
# How it was run: (§1)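 Glycan array data were curated from 3228 arrays in the Consortium for Functional Glycomics database and kept only where the protein sequence was available. Glycan names were converted to IUPAC-condensed notation, and columns mapping to the same glycan were averaged. The binding signal is a within-array Z-score, averaged across arrays of the same protein sequence at different concentrations or buffers and across linkers. Negative Z-scores can be read as non-binding.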
# [2] = molecular target: Fuc(a1-2)[Gal(a1-4)]Gal(b1-4)GlcNAc
# How it was run: as §1
# [3] = molecular target: Fuc(a1-2)[GalNAc(a1-3)]Gal(b1-3)GlcNAc(b1-3)GalNAc
# How it was run: as §1
# [4] = molecular target: Fuc(a1-4)GlcNAc
# How it was run: as §1
# [5] = molecular target: Gal(a1-3)Gal(b1-3)GlcNAc
# How it was run: as §1
# [6] = molecular target: Gal(a1-3)Gal(b1-3)GlcNAc(b1-2)Man
# How it was run: as §1
# [7] = molecular target: Gal(a1-3)Gal(b1-3)GlcNAc(b1-6)GalNAc
# How it was run: as §1
# [8] = molecular target: Gal(a1-3)Gal(b1-4)GlcNAc(b1-2)Man(a1-3)[Gal(a1-3)Gal(b1-4)GlcNAc(b1-2)Man(a1-6)]Man(b1-4)GlcNAc(b1-4)GlcNAc
# How it was run: as §1
# [9] = molecular target: Gal(a1-3)Gal(b1-4)[Fuc(a1-3)]GlcNAc(b1-2)Man(a1-3)[Gal(a1-3)Gal(b1-4)[Fuc(a1-3)]GlcNAc(b1-2)Man(a1-6)]Man(b1-4)GlcNAc(b1-4)GlcNAc
# How it was run: as §1
# [10] = molecular target: Gal(a1-3)[Gal(a1-4)]Gal(b1-4)GlcNAc
# How it was run: as §1
# [11] = molecular target: Gal(a1-4)Gal(b1-4)Gal
# How it was run: as §1
# [12] = molecular target: Gal(a1-4)Gal(b1-4)GlcNAc
# How it was run: as §1
# [13] = molecular target: Gal(a1-4)Gal(b1-4)GlcNAc(b1-2)Man(a1-3)[Gal(a1-4)Gal(b1-4)GlcNAc(b1-2)Man(a1-6)]Man(b1-4)GlcNAc(b1-4)GlcNAc
# How it was run: as §1
# [14] = molecular target: Gal(a1-4)Gal(b1-4)GlcNAc(b1-3)Gal(b1-4)Glc
# How it was run: as §1
# [15] = molecular target: Gal(a1-4)GlcNAc
# How it was run: as §1
# [16] = molecular target: Gal(b1-2)Gal
# How it was run: as §1
# [17] = molecular target: Gal(b1-3)Gal(b1-4)GlcNAc
# How it was run: as §1
# [18] = molecular target: Gal(b1-3)GalNAc
# How it was run: as §1
# [19] = molecular target: Gal(b1-3)GalNAc(a1-3)[Fuc(a1-2)]Gal(b1-4)GlcNAc
# How it was run: as §1
# [20] = molecular target: Gal(b1-3)GlcNAc(a1-3)Gal(b1-4)GlcNAc
# How it was run: as §1
# [21] = molecular target: Gal(b1-3)GlcNAc(b1-3)Gal(b1-4)GlcNAc(b1-2)Man(a1-3)[Gal(b1-3)GlcNAc(b1-3)Gal(b1-4)GlcNAc(b1-2)Man(a1-6)]Man(b1-4)GlcNAc(b1-4)GlcNAc
# How it was run: as §1
# [22] = molecular target: Gal(b1-3)GlcNAc(b1-6)GalNAc
# How it was run: as §1
# [23] = molecular target: Gal(b1-3)[Fuc(a1-4)]GlcNAc(b1-3)Gal(b1-4)[Fuc(a1-3)]GlcNAc
# How it was run: as §1
# [24] = molecular target: Gal(b1-4)Glc6S
# How it was run: as §1
# [25] = molecular target: Gal(b1-4)GlcNAc(a1-6)Gal(b1-4)GlcNAc
# How it was run: as §1
# [26] = molecular target: Gal(b1-4)GlcNAc(b1-2)Man(a1-3)Man(b1-4)GlcNAc(b1-4)GlcNAc
# How it was run: as §1
# [27] = molecular target: Gal(b1-4)GlcNAc(b1-2)Man(a1-3)[Gal(b1-4)GlcNAc(b1-2)Man(a1-6)]Man(b1-4)GlcNAc(b1-4)GlcNAc
# How it was run: as §1
# [28] = molecular target: Gal(b1-4)GlcNAc(b1-2)Man(a1-3)[Man(a1-6)]Man(b1-4)GlcNAc(b1-4)GlcNAc
# How it was run: as §1
# [29] = molecular target: Gal(b1-4)GlcNAc(b1-2)Man(a1-6)Man(b1-4)GlcNAc(b1-4)GlcNAc
# How it was run: as §1
# [30] = molecular target: Gal(b1-4)GlcNAc(b1-2)Man(a1-6)[GlcNAc(b1-2)Man(a1-3)]Man(b1-4)GlcNAc(b1-4)GlcNAc
# How it was run: as §1
binder,measurement,setting,value
B1,glycan array binding signal (z-score),[1],-0.132
same,glycan array binding signal (z-score),[2],4.84
same,glycan array binding signal (z-score),[3],-0.345
same,glycan array binding signal (z-score),[4],-0.241
same,glycan array binding signal (z-score),[5],1.71
same,glycan array binding signal (z-score),[6],3.52
same,glycan array binding signal (z-score),[7],4.44
same,glycan array binding signal (z-score),[8],2.04
same,glycan array binding signal (z-score),[9],-0.179
same,glycan array binding signal (z-score),[10],1.17
same,glycan array binding signal (z-score),[11],-0.269
same,glycan array binding signal (z-score),[12],3.53
same,glycan array binding signal (z-score),[13],0.51
same,glycan array binding signal (z-score),[14],1.9
same,glycan array binding signal (z-score),[15],5.7
same,glycan array binding signal (z-score),[16],0.125
same,glycan array binding signal (z-score),[17],3.49
same,glycan array binding signal (z-score),[18],0.135
same,glycan array binding signal (z-score),[19],-0.255
same,glycan array binding signal (z-score),[20],-0.242
same,glycan array binding signal (z-score),[21],-0.34
same,glycan array binding signal (z-score),[22],-0.093
same,glycan array binding signal (z-score),[23],-0.311
same,glycan array binding signal (z-score),[24],3.51
same,glycan array binding signal (z-score),[25],3.61
same,glycan array binding signal (z-score),[26],-0.259
same,glycan array binding signal (z-score),[27],0.425
same,glycan array binding signal (z-score),[28],-0.214
same,glycan array binding signal (z-score),[29],-0.206
same,glycan array binding signal (z-score),[30],-0.119
